Bioassay records (PubChem)
MEKK3 PB1 HTS = modulators of MEKK3-MEK5 PB1 binding, primary screen, biochemical, wildtype MEKK3, multiplex bead flow cytometry, Alexa488-MEK5. binding response (% of control), % at 10 µM. Mitogen-activated protein kinase kinase kinase 3 (Homo sapiens), Q99759. AID 1529, 2009. bead-based flow cytometry, Alexa488-MEK5 binding to MEKK3; actives lie on both sides; 0 = blocked by unlabeled MEK5, 100 = vehicle. actives 1.4% (n = 290,000);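 active = binding response more than 3 SD above or below the average of its plate-row segment, actives on both sides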;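 also: Alexa488 bead fluorescence after subtracting the streptavidin-only scavenger bead signal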
Target sequence (Q99759 whole entry, looked up): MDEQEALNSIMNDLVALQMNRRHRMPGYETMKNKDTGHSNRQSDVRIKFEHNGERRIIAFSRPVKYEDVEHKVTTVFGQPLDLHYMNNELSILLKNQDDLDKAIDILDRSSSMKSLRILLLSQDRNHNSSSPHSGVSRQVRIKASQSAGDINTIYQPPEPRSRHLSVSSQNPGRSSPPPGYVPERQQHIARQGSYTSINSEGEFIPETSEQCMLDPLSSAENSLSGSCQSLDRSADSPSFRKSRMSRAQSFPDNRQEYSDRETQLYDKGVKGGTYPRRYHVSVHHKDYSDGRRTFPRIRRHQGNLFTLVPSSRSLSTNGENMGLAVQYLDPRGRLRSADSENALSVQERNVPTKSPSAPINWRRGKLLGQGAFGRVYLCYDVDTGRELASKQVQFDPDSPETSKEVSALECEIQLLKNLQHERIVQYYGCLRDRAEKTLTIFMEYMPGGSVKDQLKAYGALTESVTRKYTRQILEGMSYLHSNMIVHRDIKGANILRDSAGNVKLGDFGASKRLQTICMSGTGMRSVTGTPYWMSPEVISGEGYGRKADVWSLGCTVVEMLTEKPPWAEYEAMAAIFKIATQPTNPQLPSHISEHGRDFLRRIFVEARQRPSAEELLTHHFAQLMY
dFosB activator = activators of delta FosB homodimer, primary screen, biochemical, fluorescence polarization, TAMRA-CDK5 oligo, single point; activation, % at 25 µM; Protein FosB (Mus musculus), P13346; AID 493131, 2011; purified delta FosB; percent of positive-control signal above neutral wells; actives 0.99% (n = 340,000);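 active = mean activation above about 17%, with every replicate also reaching it, limit read from the data, passing the limit was not always enough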
MEKK2wt PB1 HTS = modulators of MEK5 binding to wildtype MEKK2, primary screen, biochemical, multiplex bead flow cytometry, Alexa488-MEK5; AID 1531, 2009; Mitogen-activated protein kinase kinase kinase 2 (Homo sapiens), Q9Y2U5; Alexa488-MEK5 binding to MEKK2 WT; actives lie on both sides; binding response (% of control), % at 10 µM; actives 1.1% (n = 290,000); in the data active = binding response below about 67% or above about 130%
MEKK2mut PB1 HTS = MEK5 binding signal on mutant MEKK2 PB1, primary screen, biochemical, multiplex bead flow cytometry, Alexa488-MEK5 | AID 1530, 2009 | percent response, % at 10 µM | actives 0.35% (n = 290,000) | Alexa488-MEK5 binding to MEKK2 mutant; in the data active = percent response above about 24%, passing the limit was not always enough
FID counter = compounds displacing fluorescent DNA intercalator, primary screen, artefact control for HCV NS3 helicase inhibitor project, biochemical, FID fluorescence | actives 0.17% (n = 290,000) | AID 1845, 2009 | inhibition, % at 7.9 µM | DNA fluorescent intercalator displacement; in the data active = inhibition above about 37%;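 also: 0% = vehicle and 100% = reference compound; higher means more ethidium bromide displaced from hairpin DNA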
MEKK2wt confirm = modulators of MEK5 binding to wildtype MEKK2, confirmation, biochemical, single concentration, multiplex bead flow cytometry. shares compounds with MEKK3 PB1 HTS. Alexa488-MEK5 binding to MEKK2 WT; actives lie on both sides. binding response (% of control), % at 10 µM. actives 2.4% (n = 5,900); in the data active = binding response below about 16% or above about 210%; inactive = in between
MEKK2mut confirm = mutant MEKK2 PB1-MEK5 binding signal retest – biochemical, single concentration, multiplex bead flow cytometry, confirmation. shares compounds with MEKK3 PB1 HTS. Alexa488-MEK5 binding to MEKK2 mutant. percent response, % at 10 µM. actives 2% (n = 5,900). AID 1893, 2009; in the data active = percent response mostly above about 71%, no sharp cut-off; inactive = mostly below about 38%;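 also: higher means compound restores mutant binding toward wildtype level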
MEKK3 confirm = MEKK3 wild-type PB1 binding to MEK5, inhibitors, confirmation, biochemical, bead multiplex flow cytometry, single concentration, wildtype; binding response (% of control), % at 10 µM; actives 1.8% (n = 5,900); Alexa488-MEK5 binding to MEKK3; stronger effect = lower value; shares compounds with MEKK3 PB1 HTS;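 active = binding response below 72% of control, or above a set upper limit, though filed actives all read lower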;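 also: 100% = DMSO only wells and 0% = binding blocked by excess unlabeled MEK5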
* hit, by the source's call; x = no result shown; [ ] = dose if it differs, or a comment. The list is not random: actives were taken first. Their share in the collection is about 2.9%.

SMILES	MEKK3 PB1 HTS	dFosB activator	MEKK2wt PB1 HTS	MEKK2mut PB1 HTS	FID counter	MEKK2wt confirm	MEKK2mut confirm	MEKK3 confirm
O=C(CSc1ccc(-c2ccco2)nn1)NCc1ccccc1Cl	135*	5	109	1	-9	103	1	102
CCN1C(=O)C(CC(=O)Nc2ccccc2Cl)N(NC(=O)c2cccc(F)c2)C1=S (stereo unspecified)	100	-7	100	4	-17	x	x	x
COc1ccccc1Nc1nnc(SCC(=O)Nc2cc(C)on2)s1	95	-2	96	-2	-6	x	x	x
Cc1no[n+]([O-])c1COc1ccc(/C=C(\C#N)C(N)=O)cc1	134*	3	104	1	-1	105	3	100
CCOC(=O)c1ccc(NC(=O)CN2C(=O)CNC2=O)cc1	109	-9	107	4	4	x	x	x
CC(C)(CS(=O)(=O)[O-])NC(=O)CC[N+](C)(C)CCO	65*[inhibitor]	-5	95	-35	3	103	-31	86
CCCc1ccc(Oc2cn[nH]c2-c2ccc(O)c(C)c2O)cc1	123*	-5	105	3	-6	97	-9	96
O=C(O)c1ccc(-c2nnc(-c3ccccc3)o2)cc1	98	-14	98	4	-3	x	x	x
CCCn1c(SC(C(=O)Nc2cccc(OC)c2)c2ccccc2)nc2ccccc2c1=O (stereo unspecified)	142*	-3	110	0	-14	96	-5	97
CCN1c2ccccc2-c2nc3ccccc3n2C1c1cccs1 (stereo unspecified)	0.0*[inhibitor]	7	0.0*[inhibitor]	-5	-25	104	0	105
CC(=O)N1N=C(c2ccc(NS(C)(=O)=O)cc2)CC1c1ccc2nccnc2c1 (stereo unspecified)	104	-8	97	-7	-5	x	x	x
c1ccc(CNc2nc(-c3ccccc3)nc3ccccc23)cc1	105	0	108	4	8	x	x	x
CC(C)CCNC(=O)C(=O)NCc1ccccc1	49*[inhibitor]	0	53	-20	2	96	-1	97
O=C(Nc1ccc(Br)cc1)c1ccc(F)c(S(=O)(=O)N2CCN(c3ccccn3)CC2)c1	103	0	124	4	4	x	x	x
C=CCOc1ccc(C2N3CC4(CC)CN2CC(CC)(C3)C4=O)cc1 (stereo unspecified)	82*[inhibitor]	-4	84	-5	-2	114	8	109
Cc1nn(CC(=O)NC(C)c2ccccc2)c(=O)c2ccccc12 (stereo unspecified)	103	-4	101	2	-8	x	x	x
CCCOC1CCCN(C(=O)c2ccc(OC3CCN(Cc4ccccn4)CC3)cc2)C1 (stereo unspecified)	90	-6	89	-9	13	x	x	x
CC(c1ccccc1)C1OCC(C[N+]2(C)CCCCC2)O1 (stereo unspecified)	43*[inhibitor]	-12	47*[inhibitor]	-18	0	105	7	105
COc1ccc(CC(=O)N(C)Cc2cccc(OC)c2OC)cc1S(=O)(=O)N1CCOCC1	x	0	x	x	x	x	x	x
COC(=O)[C@H](Cc1ccccc1)NC(=O)NCc1cccs1	104	2	105	13	-3	x	x	x
Cc1cccc(C)c1Nc1ncnc(N)c1[N+](=O)[O-]	117	6	119	51*	4	107	11	104
OCCOCCOc1ccc(-c2nn[nH]n2)cc1	74*[inhibitor]	1	97	-1	-9	101	1	94
Cc1ccc(Cl)cc1N1CCN(CC(=O)NC2CCCc3ccccc32)CC1 (stereo unspecified)	97	-13	94	-3	-20	x	x	x
Oc1c(Br)cc(C=Nc2ccc3nc(-c4ccccc4)[nH]c3c2)c(O)c1Br	88	-8	56*[inhibitor]	-26	-2	78	-10	95
CC(C)NC(=O)C1CCN(C(=O)N(C)C)CC1	1.0*[inhibitor]	-5	-3.0*[inhibitor]	-20	3	97	-2	98
SMILES	MEKK3 PB1 HTS	dFosB activator	MEKK2wt PB1 HTS	MEKK2mut PB1 HTS	FID counter	MEKK2wt confirm	MEKK2mut confirm	MEKK3 confirm
COCCNC(=O)CN(C)S(=O)(=O)c1ccc2c(c1)OCCO2	7.0*[inhibitor]	3	11*[inhibitor]	-14	1	104	3	106
Cc1ccccc1OCc1nnc(SCC(=O)Nc2ccc3c(c2)OCO3)n1C	99	-5	99	1	-17	x	x	x
Cc1ccc2c(c1)CCCN2C(=O)NC1CCCCC1	97	-8	96	-2	-15	x	x	x
COc1cccc(CNC(=O)Cn2nc(C)c3c(C)n(-c4ccc(C)cc4)nc3c2=O)c1OC	104	-14	102	6	-48	x	x	x
NCC(c1ccc(Cl)cc1Cl)c1c[nH]c2ccccc12 (stereo unspecified)	109	7	141*	19	12	137	23	105
CCc1nnc(NC(=O)/C=C/c2ccco2)s1	131*	-7	111	2	-5	88	-3	82
Cc1cccc(NC(=O)C2(c3ccccc3)CCOCC2)c1	103	4	103	4	-5	x	x	x
Cc1ccc2c(Cl)c(C)c(N3CCCCC3)nc2n1	131*	-3	105	1	-9	106	3	106
Cc1cc2ccccc2n1CCNC(=O)C(C)C	106	-10	93	0	-3	x	x	x
CN(C)CCCn1c(=O)n(CCc2ccccc2)c(=O)c2c3c(sc21)CCCCC3	103	-3	130	1	11	x	x	x
C/C(=C\c1ccc(C)o1)C(=O)c1c(C)cc(C)[nH]c1=O	69	-4	66	-26	-6	x	x	x
CC(NC(=O)C1CCCCC1)C(=O)NC1=NCCS1 (stereo unspecified)	95	-1	93	-2	-2	x	x	x
O=C(Nc1ccccc1)N(C1=NCCCCS1)c1cccc2ccccc12	127*	4	116	4	0	102	4	98
